This passage reports inhibition results from PubChem BioAssay AID485344 (National Center for Advancing Translational Sciences (NCATS), 2010).

Where “and” joins values, the source holds several entries; their conditions need not be identical. Identical values can stand only once. Among all 340,000 compounds or so, about 6,900 (2%) were called active. The sample holds actives, similar compounds and a random draw of the others, so the mix is not that of the screen. A number with no mark means an inactive call. Cut-off read from the data, not from the text of the source: active = inhibition above about 30%; inactive = below that, where a call was filed.

D(2) dopamine receptor (Homo sapiens), sequence (P14416 whole entry, looked up): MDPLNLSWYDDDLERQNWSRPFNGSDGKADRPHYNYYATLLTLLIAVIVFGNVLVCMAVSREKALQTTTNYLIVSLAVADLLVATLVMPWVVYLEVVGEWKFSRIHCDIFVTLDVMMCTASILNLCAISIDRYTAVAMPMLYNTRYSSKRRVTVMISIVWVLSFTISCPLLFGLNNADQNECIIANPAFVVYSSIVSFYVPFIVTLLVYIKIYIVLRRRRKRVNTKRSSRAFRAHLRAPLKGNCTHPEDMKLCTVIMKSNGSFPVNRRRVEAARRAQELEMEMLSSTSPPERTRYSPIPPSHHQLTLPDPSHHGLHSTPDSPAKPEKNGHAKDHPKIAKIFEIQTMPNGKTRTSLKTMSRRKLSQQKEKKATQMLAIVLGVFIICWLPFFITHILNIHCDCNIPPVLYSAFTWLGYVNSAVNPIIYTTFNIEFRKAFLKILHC

For this experiment, the target named is D(2) dopamine receptor (Homo sapiens) (UniProt P14416). In words: HTS Assay for Allosteric Antagonists of the Human D2 Dopamine Receptor: Primary Screen for Antagonists. Note: 0% is about no effect. As to conditions: HEK293 TREx D2 cells, calcium flux, dopamine EC80; at 10 µM; hits give high values. In outline:
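Overnight-induced (tetracycline, 30 C) HEK293 T-REx cells carrying force-coupled D2 receive a no-wash calcium dye, then compound, then EC80 dopamine at 180 s; signals are read kinetically throughout.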
In general terms: A change in cytosolic calcium serves as a functional read-out for many receptors and channels.
For the molecule `CC(Oc1ccccc1)C(=O)Nc1c2c(nn1-c1ccccc1)CS(=O)C2` (configuration not stated), the inhibition was 30.2% (active). For the molecule `Cc1ccc2nc(NC(=O)C3CSC4(C)CCC(=O)N34)sc2c1` (configuration not stated), the inhibition is -20%.

For `Cc1ccc(S(=O)(=O)Oc2ccc(/C=N/NC(=O)c3ccncc3)cc2)cc1`, the inhibition is -6.29%. On to `O=C(c1ccc(OC2CCN(C/C=C/c3ccc(F)cc3)CC2)cc1)N1CCCCC1`, for which the inhibition is 26.2%. The result for `CC(C(=O)N(C)CC(=O)Nc1ccccc1C(F)(F)F)N1C(=O)c2ccccc2C1=O` (configuration not stated) reads 12.3%; that for `COc1ccc2oc(C(=O)OCC(=O)N(CC(C)C)c3c(N)n(Cc4ccccc4)c(=O)[nH]c3=O)c(C)c2c1`, -27.2%. Take `O=C(Nc1ccc2cn[nH]c2c1)c1ccc(S(=O)(=O)N2CCOCC2)cc1`: the inhibition is 30.5% (active). The result for `O=C(C1CCN(Cc2ccc(Cl)cc2)CC1)N1CCN(Cc2ccc3c(c2)OCO3)CC1` reads -7.43%; that for `COC(=O)Cc1[nH]n(-c2nc3ccccc3s2)c(=O)c1C(C)=Nc1ccc(OC)cc1`, 12.5%. Turning to `CCN(C(=O)CSc1nc(N)cc(=O)[nH]1)C1CCS(=O)(=O)C1` (configuration not stated), the inhibition was 10.5%. Take `Cc1ccc(-c2c[n+](CC(=O)Nc3ccccc3)c3n2CCC3)cc1`: the inhibition was 7.8%. On to `Cc1ccc(S(=O)(=O)N2CCCCC2)cc1NC(=O)c1cccnc1`, for which the inhibition is 1.41%. Consider `Cc1ccc(C)c(NS(=O)(=O)c2ccc(OCC(=O)NCc3cccnc3)cc2)c1`, for which the inhibition is 42.3% (active).

Regarding `OCCNCc1cccc(OCc2ccccc2Cl)c1`, the inhibition is 1.43%. Regarding `CN1CCN(c2ccc([N+](=O)[O-])c(Sc3nc4ccccc4[nH]3)c2)CC1`, the inhibition was 88.9% (active). For the molecule `O=C(c1cccc(Cl)c1)N1CCN(Cc2ccccc2)CC1`, the inhibition was 7.63%. As for `COc1ccc(C(=O)NC2CC2)cc1OC1CCN(Cc2ccc(SC)cc2)CC1`, the figure is 2.51%. The result for `CCn1nc(C)c(CN2CCN(Cc3ccc(OC)c(C)c3C)C(CCO)C2)c1C` (configuration not stated) reads -7.65%. Consider `Cc1ccc(S(=O)(=O)N2CCN(C(=O)CSc3cc(C)ccc3C)CC2)c(C)c1`, for which the inhibition was 12.2%. As for `O=C(CN1CCc2ccccc2C1)Nc1cccc(S(=O)(=O)N2CCOCC2)c1`, the inhibition was -6.15%.

With `CCOc1ccc(Br)cc1S(=O)(=O)N1CCC(C(=O)O)CC1`, the inhibition is 39.3% (active). In the case of `CN1CCC(N(C)S(=O)(=O)c2ccc(NC(=O)c3cccc(C#N)c3)cc2)CC1`, the inhibition is -21.6%. Turning to `S=C(NCCCc1ccccc1)Nc1ccc(Br)cc1`, the inhibition is 3.8%. Consider `O=C(NCCS(=O)(=O)N1CCN(c2ccccc2)CC1)c1ccco1`, for which the inhibition is 9.95%. As for `COc1cccc(NC(=O)CN(C)C(=O)/C=C/c2cn(-c3ccccc3)nc2-c2cccs2)c1`, the figure is 12.4%; as for `COC(=O)c1ccc(CSc2nnc(N)s2)o1`, -17.4%. The result for `O=c1oc2ccc(C#CC3(O)CCCCC3)cc2cc1-n1cc(-c2ccsc2)nn1` reads 2.59%. With `CC(C)(C)C(=O)c1cnc(Nc2ccccc2)s1`, the inhibition was 32.1% (active). On to `CN(C)S(=O)(=O)c1cccc(NC(=S)NCc2ccc3c(c2)OCO3)c1`, for which the inhibition is 51.6% (active).

As for `Cc1nnc(NC(=O)c2ccc3nccnc3c2)s1`, the inhibition was 3.14%. For the molecule `COc1cccc(N2CCN(CC(=O)Nc3ccnn3C3CCCC3)CC2)c1`, the inhibition was 19.5%. `CCN1C(=O)/C(=C\N2CCN(c3cccc(Cl)c3)CC2)SC1=S`: the inhibition is -0.63%. For the molecule `O=C(CCN1CCN(c2ccccc2)CC1)NNC(=S)Nc1ccccc1`, the inhibition was 61.2% (active). Turning to `CC(C)(C)OC(=O)N1CCC(NC(=O)c2[nH]cnc2C(=O)N[C@@H](Cc2ccccc2)C(=O)OCc2ccccc2)CC1`, the inhibition is 20.4%. Take `CC(=O)c1cc(C#N)c(SCC(=O)C(C)(C)C)nc1C`: the inhibition is -15%. As for `O=C(NC1CCCCC1)N1CCc2[nH]c3ccccc3c2C1`, the figure is -14.3%.

With `COc1ccc(C(C)(C)C)cc1NC(=O)CCN1C(=O)C2CCCCC2C1=O` (configuration not stated), the inhibition was 11.5%. The result for `Cc1nnc(SCC(=O)NNC(=O)c2ccc(Cl)cc2)n1CC1CCCO1` (configuration not stated) reads -10.1%.

With `Cc1ccc(/C=N/NC(=S)Nc2cccc(S(=O)(=O)N(C)C)c2)o1`, the inhibition is -10.5%. With `O=C(NCC1CCCO1)c1cc2c(s1)CCCC2` (configuration not stated), the inhibition is 24.5%. As for `Cc1ccc(NC(=O)COc2coc(CN3CCc4ccccc4C3)cc2=O)cc1Cl`, the figure is -2.55%; as for `COc1ccccc1OCCNCC(O)COc1cccc2[nH]c3ccccc3c12` (configuration not stated), 59.1% (active) and 51.5% (active). The result for `O=C(NCCCN1CCOCC1)c1ccc(N2CCCC2)c([N+](=O)[O-])c1` reads -5.74%; that for `CCN(CC(=O)Nc1cccc(S(=O)(=O)N2CCCCC2)c1)Cc1ccccc1`, 0.844%; that for `CCCCCCSc1ccc([C@@H]2[C@@H]3C(=O)N(CC)C(=O)[C@@H]3[C@]3(C(=O)OC)CCCCN23)cc1OC`, 6.12%. As for `CC(OC(=O)c1cc2ccccc2o1)C(=O)Nc1ccc(N2CCOCC2)cc1` (configuration not stated), the inhibition was 8.62%. On to `CCOc1ccccc1C1NC(=O)NC(C)=C1C(=O)OCc1ccco1` (configuration not stated), for which the inhibition is -14.9%.

For `CCOc1ccc(S(=O)(=O)N2CCC(C(=O)NCC(=O)Nc3cccc(Cl)c3C)CC2)cc1`, the inhibition is 0.735%. As for `COc1ccc(OC)c(Nc2nc(-c3ccc(O)c(O)c3)cs2)c1`, the inhibition was -3.66%. The result for `CN(C)S(=O)(=O)c1ccc(C(=O)NCC2(N3CCOCC3)CCCCC2)cc1` reads 8.22%; that for `COc1ccc2cc1Oc1ccc(cc1)C[C@H]1c3cc(c(OC)cc3CCN1C)Oc1c(O)c(OC)cc3c1[C@H](C2)N(C)CC3`, -8.18%. `CC(=O)Nc1ccccc1NC(=O)c1cc(C)cc(C)c1`: the inhibition is 13.8%. In the case of `COc1ccc(Cc2nnnn2CC(=O)O)cc1`, the inhibition is 35.2% (active). Take `COc1cccc(NC(=O)COC(=O)/C=C/c2ccco2)c1`: the inhibition was 13.2%.

With `COC(=O)c1ccc(-c2c(-c3ccccc3)ncc3cc(OC)c(OC)cc23)cc1`, the inhibition is -1.67%.

As to `CN(CC(=O)Nc1ccc(OC(F)(F)F)cc1)C(=O)C1CCC1`, the inhibition is -3.8%. On to `CC(O)CNCCOc1cccc(Oc2ccccc2)c1` (configuration not stated), for which the inhibition was -19.3%. In the case of `COCCNc1nc(N)c([N+](=O)[O-])c(N2CCCCCC2)n1`, the inhibition is -9.71%. For the molecule `Clc1nc(NC2CCCC2)nc(N2CCOCC2)n1`, the inhibition was -9.32%. With `Cc1cc(C(=O)COc2ccc(Br)cc2F)c(C)n1C1CC1`, the inhibition is -10.6%. With `Cc1ccc(NC(=S)N(CCN2CCCCC2)Cc2ccco2)cc1C`, the inhibition was 50.8% (active). In the case of `N#Cc1ccccc1S(=O)(=O)N1CCN(Cc2c(O)ccc3ccccc23)CC1`, the inhibition was -16.7%. Regarding `O=C(NCCCN1CCOCC1)c1ccc([N+](=O)[O-])cc1[N+](=O)[O-]`, the inhibition is 48.1% (active). The result for `Cc1c(NC(=O)C(C)Oc2cccc(Cl)c2)c(=O)n(-c2ccccc2)n1C` (configuration not stated) reads -1.16%; that for `O=C(C1CCC1)N1CCN(S(=O)(=O)c2ccc([N+](=O)[O-])cc2)CC1`, -8.41%; that for `COc1ccc(NC(=O)CC2SC(N3CCCCC3)=NC2=O)cc1OC` (configuration not stated), 40.6% (active). Take `Cc1ccc(S(=O)(=O)N(C)C)cc1NC(=O)c1ccc(-n2cncn2)c([N+](=O)[O-])c1`: the inhibition is 2.81%.

Take `O=C(O)CN1c2cccc3cccc(c23)S1(=O)=O`: the inhibition is 14.3%. Regarding `COc1ccc(OC)c(CNC(=O)Cn2nc(C)c3c(C)n(-c4ccc(C)cc4)nc3c2=O)c1`, the inhibition is 30% (active). In the case of `CSCCC(NC(=O)c1ccc(Cl)cc1Cl)C(=O)NNC(=O)c1csc(N2CCOCC2)n1` (configuration not stated), the inhibition was 33.7% (active). Turning to `O=C(OCC(=O)N1CCc2ccccc21)C1CCCN1S(=O)(=O)c1ccc(Cl)cc1` (configuration not stated), the inhibition is -11.4%. Take `CCN(CC(=O)NCc1ccc(Cl)cc1)C(=O)c1c(C)noc1C`: the inhibition was 30.3% (active).

Regarding `O=C(Nc1ccc(-c2nnc(-c3ccccc3)o2)cc1)C1CCCO1` (configuration not stated), the inhibition was -12.9%.

For the molecule `CCc1ccc(CCC(=O)Nc2ccc(S(N)(=O)=O)cc2)o1`, the inhibition is 43.5% (active). The result for `COc1cc(C#Cc2ccc3cc(CCCO)oc(=O)c3c2)cc(OC)c1` reads 7.69%; that for `O=C(Nc1nnc(CCc2ccccc2)s1)C1CCCO1` (configuration not stated), -19.8%.

On to `Cc1cc(C)nc(NC(=O)C(C)N2C(=O)c3ccccc3C2=O)n1` (configuration not stated), for which the inhibition is 35.4% (active). Turning to `CNC(=O)C1CC(=O)N(c2ccc(OCC(=O)Nc3ccccc3C)cc2)C1` (configuration not stated), the inhibition is 12.9%. The result for `CC(C)c1ccc(NC(=O)Cn2ncc3ccccc32)cc1` reads 32.4% (active); that for `O=C(NCCC1CCCCN1S(=O)(=O)c1ccc(Cl)cc1)C(=O)NCc1ccco1` (configuration not stated), -13.3%.

For the molecule `CN(C)C1=NC[C@H](Cc2ccccc2)N1CCc1ccc(F)cc1`, the inhibition was -4.3%.

As for `CC(C)(C)C(=O)CCN1C(=O)C2(OCCO2)c2ccccc21`, the inhibition was -2.06%.

In the case of `COc1ccccc1N1CCN(C(=O)c2ccc(Cl)c(S(=O)(=O)N3CCCC3)c2)CC1`, the inhibition was -0.604%. Consider `Cc1cc(-c2nnc(CCC(=O)NC(c3ccccc3)c3ccccc3)o2)no1`, for which the inhibition was 4.61%. Consider `COCCCNC(=O)C1CC(=O)N(c2ccc(C)cc2)C1` (configuration not stated), for which the inhibition was -5.47%.

With `Cc1cc(OCCN2CCCC2)cc(C(C)C)c1`, the inhibition was 46.1% (active). As to `O=C(CSc1nc(C2CC2)nc2ccccc12)Nc1cccc(O)c1`, the inhibition is 6.46%. Regarding `CC(=O)Nc1ccc(OCC(O)CN2CCN(c3ccccc3Cl)CC2)cc1` (configuration not stated), the inhibition was 76.3% (active). As for `COC(=O)c1ccc(C)c(NC(=O)C2CC(=O)N(C3CCCC(C)C3C)C2)c1` (configuration not stated), the figure is 25.8%. Consider `COc1cc(C(CCN2CCN(c3ccccc3)CC2)c2c(OC)cc(OC)c3ccc(=O)oc23)cc(OC)c1OC` (configuration not stated), for which the inhibition is 23%. The result for `C#CCOCCOCCOCCNc1nc(N2CCN(C(=O)[C@H](CCCCN)n3cc(CCC(=O)O)nn3)CC2)nc(N2CCN(C(=O)[C@H](CCCCN)n3cc(CC(C)O)nn3)CC2)n1` (some centres not stated) reads -5%; that for `CCCn1nc(C(=O)NNC(=O)CCOc2ccccc2OCC)c2ccccc2c1=O`, 17.8%.

In general, inhibition refers to the change of the read-out against control, counted positive when it falls.
